Read-out in assay [1]: solute carrier (SLC22A1), SLC22A1 (gene 6580)
Description: LTEA_HepaRG_SLC22A1: Life Technologies and Expression Analysis (LTEA) Assay for solute carrier (SLC22A1) using HepaRG (AID 2283524). The note with it: mRNA level, 48 h; actives raise or lower the signal. The method, boiled down: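 Transcript level of SLC22A1 quantified by qRT-PCR (normalized to three housekeeping genes) after 48 h chemical exposure of HepaRG cells, eight concentrations up to 100 µM, half-log steps, 0.5% DMSO vehicle. Gain or loss relative to DMSO fitted bidirectionally.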

Read-out in assay [2]: Pyruvate Dehydrogenase Kinase 4 (PDK4), PDK4 (gene 5166)
The experiment in a line: LTEA_HepaRG_PDK4: Life Technologies and Expression Analysis (LTEA) Assay for Pyruvate Dehydrogenase Kinase 4 (PDK4) using HepaRG (AID 2283525). The settings on record: mRNA level, 48 h; actives raise or lower the signal. The method, boiled down: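 Readout is qRT-PCR of PDK4 transcript, normalized to three housekeeping genes, with bidirectional fitting against 0.5% DMSO vehicle. Differentiated HepaRG cells were treated 48 h in serum-free induction medium, duplicate wells, eight-point half-log series topping at 100 uM.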

Read-out in assay [3]: NAD(P)H dehydrogenase [quinone] 1 (NQO1), NQO1 (gene 1728)
The experiment in a line: LTEA_HepaRG_NQO1: Life Technologies and Expression Analysis (LTEA) Assay for NAD(P)H dehydrogenase [quinone] 1 (NQO1) using HepaRG (AID 2283526). The settings on record: mRNA level, 48 h; actives raise or lower the signal. A digest of the protocol:
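In this assay, gene expression is read by qRT-PCR after 48 h exposure of HepaRG cells to eight concentrations (max 100 uM, half-log) in 0.5% DMSO. Each chemical runs in duplicate, and activity is scored relative to vehicle.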

Read-out in assay [4]: Nuclear factor erythroid 2-related factor 2 (Homo sapiens) (UniProt Q16236)
The experiment in a line: LTEA_HepaRG_NFE2L2: Life Technologies and Expression Analysis (LTEA) Assay for Nuclear factor erythroid 2-related factor 2 (NFE2L2) Transcription Factor using HepaRG (AID 2283527). The note with it: mRNA level, 48 h; actives raise or lower the signal. The method, boiled down:
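NFE2L2 transcript level was read by qRT-PCR (housekeeping ACTB/GAPDH/POLR2A normalisation) after 48 h chemical treatment of HepaRG in serum-free induction medium. Duplicate 8-point half-log curves, top 100 uM, 0.5% DMSO vehicle; up- or down-regulation fitted against vehicle.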

Read-out in assay [5]: succinate dehydrogenase complex iron sulfur subunit B (SDHB), SDHB (gene 6390)
Description: LTEA_HepaRG_SDHB: Life Technologies and Expression Analysis (LTEA) Assay for succinate dehydrogenase complex iron sulfur subunit B (SDHB) using HepaRG (AID 2283528). The note with it: mRNA level, 48 h; actives raise or lower the signal. The method, boiled down:
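HepaRG cells (~100,000/well, plated 48 h) exposed in duplicate for 48 h in serum-free induction medium to 8-point half-log series from 100 uM in 0.5% DMSO; mRNA by qRT-PCR normalised to ACTB, GAPDH, POLR2A; bidirectional fit versus DMSO.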

Read-out in assay [6]: Signal transducer and activator of transcription 3 (Homo sapiens) (UniProt P40763)
The experiment in a line: LTEA_HepaRG_STAT3: Life Technologies and Expression Analysis (LTEA) Assay for Signal transducer and activator of transcription (STAT3) using HepaRG (AID 2283529). The note with it: mRNA level, 48 h; actives raise or lower the signal. A digest of the protocol: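 STAT3 transcript quantified by qRT-PCR against three housekeeping genes (ACTB, GAPDH, POLR2A), fitted both directions relative to DMSO. HepaRG cultures exposed 48 h to eight half-log concentrations, top 100 uM, 0.5% DMSO, serum-free induction medium.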

Read-out in assay [7]: solute carrier (SLCO1B1), SLCO1B1 (gene 10599)
The experiment in a line: LTEA_HepaRG_SLCO1B1: Life Technologies and Expression Analysis (LTEA) Assay for solute carrier (SLCO1B1) using HepaRG (AID 2283530). The note with it: mRNA level, 48 h; actives raise or lower the signal. The method, boiled down:
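Differentiated human HepaRG cells, plated 48 h, switched to serum-free induction medium and exposed in duplicate for 48 h to 8 half-log concentrations (top 100 uM) in 0.5% DMSO. SLCO1B1 mRNA by TaqMan qRT-PCR, normalized to ACTB/GAPDH/POLR2A.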

Read-out in assay [8]: sulfotransferase 2A1 (SULT2A1), SULT2A1 (gene 6822)
Description: LTEA_HepaRG_SULT2A1: Life Technologies and Expression Analysis (LTEA) Assay for sulfotransferase 2A1 (SULT2A1) using HepaRG (AID 2283531). The settings on record: mRNA level, 48 h; actives raise or lower the signal. The method, boiled down:
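Differentiated human HepaRG cells in serum-free induction medium were exposed for 48 h to eight half-log concentrations (top 100 uM, 0.5% DMSO). SULT2A1 mRNA was measured by qRT-PCR, normalized to ACTB, GAPDH and POLR2A, and fitted bidirectionally against DMSO.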

Read-out in assay [9]: Transforming Growth Factor (TGFA), TGFA (gene 7039)
Description: LTEA_HepaRG_TGFA: Life Technologies and Expression Analysis (LTEA) Assay for Transforming Growth Factor (TGFA) using HepaRG (AID 2283532). The settings on record: mRNA level, 48 h; actives raise or lower the signal. The method, boiled down: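 TGFA transcript quantified by qRT-PCR (Fluidigm arrays) against three housekeeping genes, after 48 hours chemical treatment of HepaRG cells. Top concentration 100 uM with half-log dilutions, 8 points, duplicates, 0.5% DMSO.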

Read-out in a further assay: TIMP1, TIMP1 (gene 7076)
Description: LTEA_HepaRG_TIMP1: Life Technologies and Expression Analysis (LTEA) Assay for TIMP1 using HepaRG (AID 2283534). The note with it: mRNA level, 48 h; actives raise or lower the signal. A digest of the protocol: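 Differentiated human HepaRG cells in serum-free induction medium were exposed 48 h to chemicals (8 half-log concentrations, top 100 uM, 0.5% DMSO). TIMP1 mRNA was quantified by TaqMan qRT-PCR, normalized to ACTB/GAPDH/POLR2A; bidirectional fit versus DMSO.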

Read-out in assay [10]: Tumor necrosis factor receptor 1 (TNFRSF1A), TNFRSF1A (gene 7132)
Description: LTEA_HepaRG_TNFRSF1A: Life Technologies and Expression Analysis (LTEA) Assay for Tumor necrosis factor receptor 1 (TNFRSF1A) using HepaRG (AID 2283535). The settings on record: mRNA level, 48 h; actives raise or lower the signal. The method, boiled down:
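Differentiated human HepaRG cells were exposed in duplicate for 48 h in serum-free induction medium to eight concentrations (top 100 uM, half-log steps, 0.5% DMSO). TNFRSF1A mRNA was quantified by qRT-PCR, normalized to ACTB, GAPDH and POLR2A, then fitted bidirectionally against DMSO.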

Read-out in assay [11]: Thyroid Hormone Responsive (THRSP), THRSP (gene 7069)
Description: LTEA_HepaRG_THRSP: Life Technologies and Expression Analysis (LTEA) Assay for Thyroid Hormone Responsive (THRSP) using HepaRG (AID 2283536). The note with it: mRNA level, 48 h; actives raise or lower the signal. The method, boiled down: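 THRSP transcript quantified by Fluidigm qRT-PCR against three housekeeping genes after 48 h chemical exposure of HepaRG cells in serum-free induction medium; eight-point half-log series, top 100 uM, 0.5% DMSO vehicle, duplicate wells.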

Read-out in assay [12]: Cellular tumor antigen p53 (Homo sapiens) (UniProt P04637)
The experiment in a line: LTEA_HepaRG_TP53: Life Technologies and Expression Analysis (LTEA) Assay for Tumor Protein P53 (TP53) using HepaRG (AID 2283537). The settings on record: mRNA level, 48 h; actives raise or lower the signal. The method, boiled down: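 Differentiated HepaRG cells in serum-free induction medium exposed 48 h in duplicate to 8 half-log concentrations, top 100 uM, 0.5% DMSO. TP53 mRNA by TaqMan qRT-PCR (Fluidigm), normalized to ACTB, GAPDH, POLR2A; fitted bidirectionally versus DMSO.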

Read-out in assay [13]: UDP glucuronosyltransferase (UGT1A1), UGT1A1 (gene 54658)
The experiment in a line: LTEA_HepaRG_UGT1A1: Life Technologies and Expression Analysis (LTEA) Assay for UDP glucuronosyltransferase (UGT1A1) using HepaRG (AID 2283538). The settings on record: mRNA level, 48 h; actives raise or lower the signal. The method, boiled down: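 mRNA induction or loss of UGT1A1, by TaqMan qRT-PCR, in duplicate HepaRG wells after 48 h exposure to half-log dilutions topping at 100 uM; DMSO (0.5%) served as baseline.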

Read-out in assay [14]: UDP glucuronosyltransferase (UGT1A6), UGT1A6 (gene 54578)
The experiment in a line: LTEA_HepaRG_UGT1A6: Life Technologies and Expression Analysis (LTEA) Assay for UDP glucuronosyltransferase (UGT1A6) using HepaRG (AID 2283539). The note with it: mRNA level, 48 h; actives raise or lower the signal. A digest of the protocol: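 Human HepaRG cells were dosed for 48 h in serum-free induction medium with 0.5% DMSO vehicle, eight-point half-log series from 100 uM, in duplicate. UGT1A6 mRNA was measured by qRT-PCR, normalized to ACTB, GAPDH, POLR2A, and fitted bidirectionally against DMSO.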

Read-out in assay [15]: X-box binding protein 1 (XBP1), XBP1 (gene 7494)
Description: LTEA_HepaRG_XBP1: Life Technologies and Expression Analysis (LTEA) Assay for X-box binding protein 1 (XBP1) using HepaRG (AID 2283540). The note with it: mRNA level, 48 h; actives raise or lower the signal. A digest of the protocol: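 Differentiated human HepaRG cells in serum-free induction medium were exposed in duplicate for 48 h to eight half-log concentrations up to 100 uM in 0.5% DMSO. XBP1 mRNA was quantified by qRT-PCR, normalised to ACTB, GAPDH and POLR2A, with bidirectional fitting against DMSO.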

Assay [16] can be described thus: LTEA_HepaRG_LDH_cytotoxicity: Cytotoxicity Assessment in the Life Technologies and Expression Analysis (LTEA) Assay (AID 2283563; active = hit-call score of the fitted dose curve at least 0.9, where 1 is the maximum;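 for AC50: LDH activity released into spent culture medium as a marker of cell death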). A digest of the protocol: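 Differentiated human HepaRG cells, plated 48 h beforehand, were switched to serum-free induction medium and exposed for 48 h to eight half-log concentrations (top 100 uM) in 0.5% DMSO. LDH was measured in spent medium; activity was fitted relative to DMSO vehicle.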

A short description of assay [17]: TOX21_p53_BLA_p2_viability: Viability Assessment in the Tox21 HCT-116 p53 Agonism Beta-lactamase Assay, Phase 2 (AID 2283591; active = hit-call score of the fitted dose curve at least 0.9, where 1 is the maximum;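 note: compound exposure lasted 16 h at 37 °C; actives lower the ATP signal meaning cytotoxicity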). The method, boiled down:
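Cytotoxicity readout: CellTiter-Glo ATP luminescence, 30 min at room temperature, after the beta-lactamase read. Cells were HCT116 exposed 16 h at 37C to compounds pin-transferred at 217-fold dilution from DMSO stocks.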

Read-out in assay [18]: Transforming Growth Factor (TGFB1), TGFB1 (gene 7040)
The experiment in a line: LTEA_HepaRG_TGFB1: Life Technologies and Expression Analysis (LTEA) Assay for Transforming Growth Factor (TGFB1) Transporter using HepaRG (AID 2283533). The note with it: mRNA level, 48 h; actives raise or lower the signal. A digest of the protocol:
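Differentiated human HepaRG cells in serum-free induction medium were exposed in duplicate for 48 h to eight concentrations (top 100 uM, half-log steps, 0.5% DMSO). TGFB1 mRNA was quantified by qRT-PCR, normalized to ACTB, GAPDH, POLR2A, and fitted bidirectionally against DMSO.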

The structures appear in SMILES notation. Results filed as inconclusive are left out. Calls of active or inactive are those of the source. Rule for the calls, unless noted: active = hit-call score of the fitted dose curve at least 0.9, where 1 is the maximum; inactive = score below 0.9.

Signal transducer and activator of transcription 3 (Homo sapiens), sequence (P40763 whole entry, looked up): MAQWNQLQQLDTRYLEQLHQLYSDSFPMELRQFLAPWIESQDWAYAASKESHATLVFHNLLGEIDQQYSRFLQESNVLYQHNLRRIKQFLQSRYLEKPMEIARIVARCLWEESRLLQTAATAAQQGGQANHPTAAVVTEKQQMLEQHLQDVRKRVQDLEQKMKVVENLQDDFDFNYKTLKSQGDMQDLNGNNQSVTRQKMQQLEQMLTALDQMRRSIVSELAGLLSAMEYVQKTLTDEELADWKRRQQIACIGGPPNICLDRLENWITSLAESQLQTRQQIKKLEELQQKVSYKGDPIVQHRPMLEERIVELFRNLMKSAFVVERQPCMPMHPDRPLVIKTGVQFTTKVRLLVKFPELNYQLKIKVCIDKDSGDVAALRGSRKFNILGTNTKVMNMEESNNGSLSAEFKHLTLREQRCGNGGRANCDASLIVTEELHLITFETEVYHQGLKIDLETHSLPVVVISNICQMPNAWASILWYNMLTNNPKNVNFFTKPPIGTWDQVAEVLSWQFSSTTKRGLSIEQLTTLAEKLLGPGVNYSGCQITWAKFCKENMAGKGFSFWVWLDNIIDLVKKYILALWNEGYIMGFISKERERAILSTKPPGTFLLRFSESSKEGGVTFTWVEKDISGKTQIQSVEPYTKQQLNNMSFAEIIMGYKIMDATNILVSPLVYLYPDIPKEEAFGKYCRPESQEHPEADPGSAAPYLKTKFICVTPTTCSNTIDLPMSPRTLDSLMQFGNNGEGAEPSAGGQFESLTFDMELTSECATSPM
Cellular tumor antigen p53 (Homo sapiens), sequence (P04637 whole entry, looked up): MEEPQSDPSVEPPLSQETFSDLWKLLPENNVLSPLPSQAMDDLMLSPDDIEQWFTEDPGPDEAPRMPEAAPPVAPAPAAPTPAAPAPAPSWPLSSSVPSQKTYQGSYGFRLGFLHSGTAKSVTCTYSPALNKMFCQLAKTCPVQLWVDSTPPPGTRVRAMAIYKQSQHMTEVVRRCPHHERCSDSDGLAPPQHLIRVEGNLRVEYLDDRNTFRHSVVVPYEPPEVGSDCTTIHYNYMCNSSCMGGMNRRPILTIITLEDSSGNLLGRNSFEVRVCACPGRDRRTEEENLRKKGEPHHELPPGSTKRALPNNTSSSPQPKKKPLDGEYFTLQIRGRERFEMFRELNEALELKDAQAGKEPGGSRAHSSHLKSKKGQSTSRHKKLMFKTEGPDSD
Nuclear factor erythroid 2-related factor 2 (Homo sapiens), sequence (Q16236 whole entry, looked up): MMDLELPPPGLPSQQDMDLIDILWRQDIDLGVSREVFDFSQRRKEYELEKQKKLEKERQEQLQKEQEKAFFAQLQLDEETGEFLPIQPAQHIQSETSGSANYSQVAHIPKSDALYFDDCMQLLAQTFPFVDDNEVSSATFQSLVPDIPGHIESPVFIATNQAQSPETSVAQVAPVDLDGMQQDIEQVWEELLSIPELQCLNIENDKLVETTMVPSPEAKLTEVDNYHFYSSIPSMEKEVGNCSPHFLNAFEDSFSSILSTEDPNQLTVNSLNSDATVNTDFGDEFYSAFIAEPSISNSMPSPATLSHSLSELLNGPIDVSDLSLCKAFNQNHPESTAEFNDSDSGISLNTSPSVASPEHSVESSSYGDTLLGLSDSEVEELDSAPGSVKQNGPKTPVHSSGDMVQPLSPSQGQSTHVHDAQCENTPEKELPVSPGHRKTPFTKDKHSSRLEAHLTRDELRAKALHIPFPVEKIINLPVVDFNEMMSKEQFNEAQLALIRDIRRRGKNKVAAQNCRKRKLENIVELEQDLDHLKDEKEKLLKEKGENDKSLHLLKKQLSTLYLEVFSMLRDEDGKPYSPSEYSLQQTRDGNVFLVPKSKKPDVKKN

As to `Nc1ccc([N+](=O)[O-])cc1`, the compound was called inactive in assay [1], in assay [2], in assay [3], in assay [4], in assay [5] and in [6]. Besides, the outcome in [7] is “inactive”; in assay [8], “inactive”; in [9], “inactive”; with TIMP1, TIMP1 (gene 7076), “inactive”; in assay [10], “inactive”; in assay [11] it was “inactive”. In addition, the compound was classed as inactive in assay [12], in assay [13], in assay [14], in [15], in assay [16] and in assay [17].
On to `C1=Cc2cccc3cccc1c23`, for which the compound was classed as inactive in [1], in assay [2], in assay [3], in assay [4], in assay [5] and in assay [6]. For the same compound, the outcome was “inactive” in [7]; “inactive” in [8]; “inactive” in assay [9]; “inactive” in assay [18]; “inactive” in the assay with TIMP1, TIMP1 (gene 7076); “inactive” in [10]. Further, the outcome in assay [11], in assay [12], in [13], in assay [14], in [15] and in [16] was inactive. Also, the compound was classed as inactive in assay [17].
One may read the AC50 as the concentration giving half of the maximal activity seen. Turning to `O=C(N[C@H](c1ccccc1)[C@@H]1CN2CCC1CC2)c1c(Cl)ccc(C(F)(F)F)c1Cl`, the AC50 was 72.1 µM (active) in assay [1]; 71.5 µM (active) in assay [4]; 83.3 µM (active) in [6]; 73.9 µM (active) in assay [7]; 73.2 µM (active) in assay [8]; 46.2 µM (active) in [9]. The AC50 with TIMP1, TIMP1 (gene 7076) was 64.9 µM (active); in assay [10], 73.9 µM (active); in assay [13], 63.8 µM (active); in [14] it was 68.2 µM (active); in [15] it was 73.9 µM (active); in assay [16], 51.9 µM (active). Moreover, the compound was called inactive in assay [2], in assay [3], in [5], in assay [11], in [12] and in assay [17].

Source of the values: PubChem BioAssay (EPA / NIEHS).
